# Screens: PubChem, several laboratories
# GRK2 aptamer HTS = compounds blocking aptamer binding on GRK2 – biochemical, human GRK2, bead flow cytometry, HTS, primary screen; Beta-adrenergic receptor kinase 1 (Homo sapiens), P25098; FAM-aptamer displacement from GRK2; inhibition of aptamer binding, % at 10 µM; 330,000 compounds, 0.59% hits; AID 488847, 2010;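 active = inhibition of aptamer binding above 40%, roughly 3 SD of noise, on plates passing a quality check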;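 note: median bead fluorescence of bound FAM aptamer so fluorescent compounds give negative values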
# Target sequence (P25098 whole entry, looked up): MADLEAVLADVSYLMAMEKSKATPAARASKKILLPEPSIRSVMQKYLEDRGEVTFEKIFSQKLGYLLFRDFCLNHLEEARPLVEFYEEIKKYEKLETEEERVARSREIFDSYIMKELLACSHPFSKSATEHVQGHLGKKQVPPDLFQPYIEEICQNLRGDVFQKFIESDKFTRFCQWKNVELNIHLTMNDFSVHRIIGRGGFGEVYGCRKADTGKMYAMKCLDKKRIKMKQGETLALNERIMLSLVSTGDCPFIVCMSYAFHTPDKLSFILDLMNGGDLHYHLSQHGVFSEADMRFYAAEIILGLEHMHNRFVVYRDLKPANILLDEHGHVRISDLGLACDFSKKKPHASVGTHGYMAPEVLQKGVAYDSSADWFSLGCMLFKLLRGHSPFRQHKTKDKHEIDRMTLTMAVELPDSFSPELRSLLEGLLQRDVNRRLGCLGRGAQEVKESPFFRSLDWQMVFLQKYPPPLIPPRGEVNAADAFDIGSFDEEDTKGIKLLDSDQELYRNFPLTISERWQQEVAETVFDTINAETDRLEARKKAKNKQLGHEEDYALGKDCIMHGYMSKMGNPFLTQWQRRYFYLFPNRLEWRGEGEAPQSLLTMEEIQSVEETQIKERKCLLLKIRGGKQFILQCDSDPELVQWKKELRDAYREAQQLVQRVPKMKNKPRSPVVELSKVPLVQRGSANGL
# Cardio protect = cardioprotection against H2O2-induced cell death, primary screen, uHTS, H9c2 cells, ATPLite luminescence. H9c2 cardiomyocytes, H2O2 injury protection, 2 h. protection from H2O2 cell death, % at 20 µM. 360,000 compounds, 0.63% hits. AID 588492, 2011;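 active = compounds giving at least 50% protection of heart cells from peroxide-induced death in the single-dose screen, raw or plate-pattern-corrected value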;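 note: 0% = DMSO wells with peroxide and 100% = DMSO wells without peroxide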
# HDAC3 inhib = HDAC3 deacetylase inhibitors, primary screen, biochemical, fluorescence, cell-free homogeneous; Histone deacetylase 3 (Homo sapiens), O15379; recombinant HDAC3, fluorogenic peptide/trypsin coupled; inhibition, % at 8.3 µM; 320,000 compounds, 0.15% hits; AID 2718, 2010; in the data active = inhibition above about 26%, passing the limit was not always enough; inconclusive = no clear call, values can overlap the other calls
# Neddylation inh = inhibitors of cullin neddylation, primary screen, biochemical, TR-FRET, uHTS, NAE and Ubc12; NEDD8-conjugating enzyme Ubc12 (Homo sapiens) + NEDD8-activating enzyme E1 regulatory …; inhibition, % at 25 µM; 360,000 compounds, 0.58% hits; AID 651699, 2012; in the data active = inhibition above about 36%
# * hit, by the source's call; u = inconclusive; x = no result shown. Rows were chosen to be rich in hits. Some 1.8% of all compounds tested hit in one or more screens of this group.
SMILES,GRK2 aptamer HTS,Cardio protect,HDAC3 inhib,Neddylation inh
CCOC(=O)c1cc2c(=O)n3cccc(C)c3nc2n(CCCOC)c1=NC(=O)c1cccnc1,0.0,101.4*,-141.9,x
Nc1cc(C(=O)OCC(=O)N2CCN(C(=O)COC(=O)c3ccc(Cl)c(N)c3)CC2)ccc1Cl,x,2.9,x,8.6
O=C(CSc1nc2ccccc2c(=O)n1-c1ccccc1)N1CCC1,2.0,18.8,0.2,-2.6
O=C(CNC(=O)c1[nH]cnc1C(=O)NC(c1ccccc1)c1ccccc1)OCc1ccccc1,3.0,58.0*,6.3,-5.0
COc1ccc(/C=N/NC(=O)c2cccnc2)cc1O,0.0,-3.3,-1.1,-7.7
CCCC(CCC)=NNC(=O)c1ccccc1F,0.0,2.0,3.0,3.2
COc1cccc2c(SCC(=O)N/N=C/c3ccc(O)cc3O)cc(C)nc12,x,81.1*,x,23.3
Cc1onc(-c2ccccc2)c1C(=O)NC(=S)NNC(=O)c1ccncc1,74.0*,6.4,-7.8,1.9
Cc1ccccc1NC(=S)NCc1ccc(Cl)cc1,2.0,-3.0,-0.4,4.7
COc1ccc2nc(C)cc(SCC(=O)N/N=C/c3ccccc3)c2c1,1.0,4.0,12.1,7.9
COc1ccc(C(=O)Nn2c(C)nc3ccccc3c2=O)cc1Br,0.0,13.7,2.2,-3.9
CC12CCC(C(=O)N(CSC(=S)N/N=C\c3ccccc3O)C1=O)C2(C)C (stereo not drawn),2.0,52.5*,4.5,10.8
CN(C)c1ccc(C(C(=O)NCC2CCCO2)N(Cc2ccco2)C(=O)c2snc(C(N)=O)c2N)cc1 (stereo not drawn),1.0,52.0*,-0.9,-8.5
COc1ccccc1N1C(=N)S/C(=C\c2ccc(-c3ccccc3C(=O)O)o2)C1=O,44.0*,4.4,8.1,4.6
CN(Cc1ccccc1)C(=O)c1cccc(NC(=O)Cc2ccc(NC(=O)C3CCN(C(=O)C4CCCCC4)CC3)cc2)c1,x,-12.1,x,-1.2
CN1CCc2c(sc3nc(NCCO)n(-c4cccc(Cl)c4)c(=O)c23)C1,0.0,-3.0,-18.2,x
CCOC(=O)c1cnc(-n2nc(C)cc2C)nc1NCc1ccccc1,0.0,63.3*,-4.2,19.4
CN(C)S(=O)(=O)n1cc(/C=C(\NC(=O)c2ccccc2F)C(=O)NCCN2CCOCC2)c2ccccc21,x,75.3*,x,0.0
C/C(=N\NC(=S)NCC(C)(C)C)c1cc(F)cc(F)c1O,1.0,6.2,2.7,45.0*
CCC(c1nnnn1Cc1ccco1)N(Cc1cc2cc(C)cc(C)c2[nH]c1=O)CC1CCCO1 (stereo not drawn),0.0,61.5*,-1.7,-15.4
CC(C)(C)c1cc(C(=O)O)n(Cc2ccc(Cl)cc2Cl)n1,8.0,9.4,0.8,-2.5
O=C(O)c1ccc(N=Cc2c(O)ccc3oc4c(c23)CCCC4)cc1,1.0,62.5*,2.5,16.3
CC1CN(C(=O)NCc2ccccc2)c2cc(Cl)ccc2O1 (stereo not drawn),1.0,-2.4,4.6,-0.8
NC(=O)c1cccc(Nc2nc(C(N)CCc3ccccc3)cs2)n1 (stereo not drawn),x,76.6*,x,-8.4
COc1ccc(S(=O)(=O)N2CCOCC2)cc1C(=O)N(C)CCOc1ccc(Cl)cc1,4.0,-12.2,x,11.8
SMILES,GRK2 aptamer HTS,Cardio protect,HDAC3 inhib,Neddylation inh
O=C(O)C1Nc2c(Cl)cc(Cl)cc2C2C=CCC12 (stereo not drawn),72.0*,-8.6,-11.2,-5.2
COc1ccccc1N(C)S(=O)(=O)c1ccc(C(=O)OCC(=O)N2CCC2)cc1,1.0,-0.8,-6.2,1.5
CCN(CC)CCNC(=O)c1cc2c(=O)n(C)c3ccccc3c2n1C,0.0,0.6,-14.9,39.2*
COc1cc(C(=O)N(Cc2ccccc2)c2cccc(C)c2)ccc1OC(F)F,4.0,-3.7,14.5,13.4
Cc1ccc(S(=O)(=O)N[C@H](C(=O)NC2CCC(C)CC2)C(C)C)cc1 (stereo partly drawn),0.0,-9.6,1.2,-28.2
COc1cc(/C=N/NC(=O)c2cccnc2)ccc1OS(=O)(=O)c1ccc(C)cc1,0.0,16.1,3.1,-17.4
Cc1ccc(/C=N/NC(=O)CNC(=O)COc2ccccc2)cc1,2.0,0.6,-3.3,-2.4
CC(C)(C)NC(=O)C(c1ccccc1)n1c(-c2ccc(-c3ccccc3)cc2)nc2ccccc21 (stereo not drawn),x,x,x,-76.1
CCOC(=O)c1cc2cc3ccccc3cc2[nH]1,4.0,-9.8,-7.5,41.0*
COc1cc(-c2cc(-c3ccc(O)cc3)nc(N)c2C#N)ccc1O,2.0,49.5*,0.2,x
COc1ccc(-c2c(O)c(C#N)c(-c3ccccc3)n(-c3ccc(OC)cc3)c2=O)cc1,97.0*,6.6,3.4,x
COc1cccc(C(CNc2ccc(S(=O)(=O)N3CCN(C)CC3)cc2[N+](=O)[O-])N(C)C)c1 (stereo not drawn),x,3.0,x,-33.2
CCn1cc(C(=O)N2CCc3ccccc32)c(=O)c2cc(S(=O)(=O)N(C)C3CCCCC3)ccc21,0.0,63.2*,-2.2,0.9
CCCCn1c(=NC(=O)c2cccnc2)c(C(=O)OCC)cc2c(=O)n3ccccc3nc21,x,22.6,x,x
C[C@H]1CN=C(N(C)C)N1CCCC1CCCCC1,0.0,-18.0,1.3,-18.0
Cc1nc(NC(=O)c2cc3c(C)nn(-c4ccccc4)c3s2)sc1C(=O)Nc1ccccc1,0.0,64.5*,0.2,30.6
CCN(CC)c1ccc2cc(-c3nnc(-c4ccncc4)o3)c(=O)oc2c1,x,64.7*,x,-372.9
COCCCn1c(C)nc2c(c1=O)c1nc3ccccc3nc1n2CCc1ccccc1,2.0,57.6*,-9.1,x
Cc1ccc(-n2cc(-c3ccccc3)c3c(=O)[nH]cnc32)cc1,0.0,-2.7,11.4,2.0
N=c1c(C(=O)NCc2ccc(F)cc2)cc2c(=O)n3ccccc3nc2n1Cc1ccco1,2.0,-30.9,-10.7,51.8*
COc1ccc([C@@H]2CC=C(C(=O)O)[C@H](c3cccc(Cl)c3)N2S(=O)(=O)c2ccccc2C)cc1,1.0,7.0,15.6,-3.2
O=[N+]([O-])c1cccc(C=NNC(=S)NC23CC4CC(CC(C4)C2)C3)c1,x,2.3,x,-2.5
Clc1ccc(-c2nc(N3CCOCC3)nc3ccccc23)cc1,6.0,7.4,-5.0,44.4*
O=C(N/N=C/c1c(O)ccc2ccccc12)c1ccc[n+](CCO)c1,0.0,56.5*,8.1,-57.5
CC(C)CC(=O)O/N=C1\C(=O)N(Cc2ccc(Cl)cc2)c2ccc([N+](=O)[O-])cc21,0.0,x,0.8,x
CCN1C(=O)/C(=C/c2nc3ccccc3c(=O)[nH]2)c2ccccc21,4.0,77.6*,-4.0,1.9
COc1cc(/C=c2\s/c(=C(/C#N)C(=O)N3CCCC3)n(-c3ccccc3)c2=O)ccc1O,0.0,58.2*,2.9,8.2
COc1ccc(OC)c(/C=C2\S/C(=N/NC(=O)c3ccc4ccccc4c3)NC2=O)c1,3.0,58.3*,0.8,47.8*
NC(=O)c1ccc(NCCCN2CCOCC2)c([N+](=O)[O-])c1,0.0,-1.4,-2.3,-29.9
